Source: PubChem BioAssay
A number with no mark means an inactive call. No rule for the calls is given here.

Test system: Aerobactin synthetase IucA (Klebsiella pneumoniae hvKP1)
Assay: IucA enzyme inhibition, primary screen, biochemical, Spectrum library (AID 1346200);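 also: 100% = wells without compound and 0% = wells lacking enzyme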
Conditions: malachite green pyrophosphate, A620, at 8 µM, hits give low values

Structure (SMILES) | activity remaining [%]
O=c1ccn([C@@H]2O[C@H](COP(=O)(O)OP(=O)(O)OP(=O)(O)O)[C@@H](O)[C@H]2O)c(=O)[nH]1 | 98
NCC(O)CC(=O)O (stereo unspecified) | 98.6
NCC[C@@H](O)C(=O)N[C@@H]1C[C@H](N)[C@@H](O[C@H]2O[C@H](CN)[C@@H](O)[C@H](O)[C@H]2O)[C@H](O)[C@H]1O[C@H]1O[C@H](CO)[C@@H](O)[C@H](N)C1O (stereo partly specified) | 113
NC(Cc1ccc(F)cc1)C(=O)O (stereo unspecified) | 124
COc1ccc(CCN2CCC(Nc3nc4ccccc4n3Cc3ccc(F)cc3)CC2)cc1 | 124
Nc1ccc(C(=O)Oc2ccccc2)c(O)c1 | 114
CC(=O)Oc1cccc(C(=O)O)c1OC(C)=O | 120
COc1ccc2nc(S(=O)Cc3ncc(C)c(OC)c3C)[nH]c2c1 (stereo unspecified) | 126
N=c1ccn2c(n1)O[C@@H]1C2O[C@H](CO)[C@H]1O (stereo partly specified) | 105
O=C(O)c1ccccc1Nc1cccc(C(F)(F)F)c1 | 116
Cc1cc(=O)oc2cc(O)c(O)cc12 | 118
CC(C)(C)NCC(O)COc1cccc2c1C[C@H](O)[C@H](O)C2 (stereo partly specified) | 103
O=c1c(O)c(-c2ccccc2)oc2cc(O)ccc12 | 100
CCCCCCNC(=O)n1cc(F)c(=O)[nH]c1=O | 112
COc1ccc(-c2cc(=O)c3c(O)cc(O)c(-c4cc(-c5cc(=O)c6c(O)cc(O)cc6o5)ccc4OC)c3o2)cc1 | 117
COC(=O)C1=CO[C@@H](C)[C@@H]2CN3CC[C@]4(C(=O)Nc5ccccc54)C3CC12 (stereo partly specified) | 121
C[N+]1(C)C[C@H](O)[C@H](C(=O)[O-])C1 | 94.3
Nc1ccc(S(=O)(=O)Nc2ccc(Cl)nn2)cc1 | 112
CCCCC1=NC2(CCCC2)C(=O)N1Cc1ccc(-c2ccccc2-c2nn[nH]n2)cc1 | 121
CCOC(=O)C(Cc1ccc(O)cc1)NC(C)=O (stereo unspecified) | 98.7
O=C(Cc1ccccc1)NO | 109
N[C@H](Cc1ccccc1)C(=O)O | 122
C[C@]12CCC3c4ccc(O)cc4CCC3C1C[C@@H](O)[C@@H]2O (stereo partly specified) | 99.6
CC12CC[C@H](CC1=O)C2(C)C | 104
CC1CC(OC(=O)c2ccccc2O)CC(C)(C)C1 (stereo unspecified) | 110
CC(C)CCCC(C)C1CCC2C3=CC[C@H]4C[C@@H](O)CC[C@]4(C)C3CC[C@@]21C (stereo partly specified) | 114
